Most compounds without a hit are left out; they make up all but 15% or so of the library.
TDP1 cell CPT = DT40-hTDP1 cell growth loss with CPT; AID 686979; chicken DT40 Tdp1-/-;hTDP1 cells + 20 nM CPT, ATP luminescence, 48 h; 420,000 tested, 12% active; Potency, µM (doses to about 46.2 µM), actives largely listed as inhibitors; note: nearly all actives have a fitted effect of over 55% in size
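Cell growth measured by CellTiter-Glo luminescence after a minimum 48 h, 37 C compound exposure with 20 nM CPT in Tdp1-knockout DT40 cells stably expressing hTDP1, seeded 400/well; qHTS titration format.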
ELG1 repair inh = blocks ELG1-dependent DNA repair in HEK293T cells; HEK293T ELG1-luciferase reporter, luminescence, 16 h; DNA damage induced by 5-fluorouridine; Potency, µM (titrated, usually from 46.1 µM), most hits filed as inhibitors; 330,000 tested, 2.3% active; AID 504467; note: nearly all actives have a fitted effect of over 55% in size
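Cells (2,000 per well) received 5-fluorouridine plus test compound or DMSO and were incubated 16 hr at 37 °C, 5% CO2. Luciferase activity was read by luminescence 30 min after ONE-Glo addition; signal suppression marked inhibition of damage-induced ELG1 function.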
DT40 TDP1 no CPT = qHTS for Inhibitors of human tyrosyl-DNA phosphodiesterase 1 (TDP1): qHTS in cells in absence of CPT; DT40 Tdp1-/- hTDP1 cells, no CPT, ATP luminescence, 48 h; Potency, µM (top dose mostly 46.2 µM), most hits filed as inhibitors; 420,000 tested, 15% active; AID 686978, 2013; note: nearly all actives have a fitted effect of over 55% in size
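Readout: luminescence from CellTiter-Glo after 30 min in the dark at RT. Cells: DT40 Tdp1-/- with stable hTDP1, 400/well. Exposure: compounds alone, ≥48 hr, 37 °C.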
RORgamma inh = inhibitors of mouse ROR gamma transcriptional activity. P51450. Drosophila S2 Gal4-RORgamma UAS-luciferase reporter, 20 h. Potency, µM (series often up to 53.6 µM), hits mostly inhibitors. 310,000 tested, 5.4% active. AID 2551; note: nearly all actives have a fitted effect of over 60% in size
Target sequence (P51450 whole entry, looked up, the tested form may be a part): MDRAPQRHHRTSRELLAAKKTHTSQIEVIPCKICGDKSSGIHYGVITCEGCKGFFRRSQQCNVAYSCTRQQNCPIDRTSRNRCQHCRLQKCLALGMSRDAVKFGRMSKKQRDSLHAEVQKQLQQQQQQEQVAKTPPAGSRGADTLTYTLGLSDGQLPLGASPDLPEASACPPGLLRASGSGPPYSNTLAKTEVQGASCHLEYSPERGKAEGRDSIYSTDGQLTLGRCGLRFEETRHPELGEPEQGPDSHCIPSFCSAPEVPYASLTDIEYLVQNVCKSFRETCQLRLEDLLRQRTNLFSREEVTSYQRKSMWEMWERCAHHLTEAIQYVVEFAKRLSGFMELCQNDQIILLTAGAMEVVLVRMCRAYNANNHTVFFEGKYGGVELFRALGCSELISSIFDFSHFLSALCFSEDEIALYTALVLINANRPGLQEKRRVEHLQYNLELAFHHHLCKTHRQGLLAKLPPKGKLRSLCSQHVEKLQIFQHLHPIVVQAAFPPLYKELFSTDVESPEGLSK
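In this cell-based reporter format, copper sulfate (700 uM final) drives Gal4–ROR gamma fusion expression from a metallothionein promoter in Drosophila Schneider cells; compounds preincubated 1 hr, reporter read after 20 hr at ambient temperature.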
Gal4-VP16 FLuc = counter-screen for ROR gamma inhibitors: Gal4-VP16 reporter. Drosophila S2 Gal4-VP16 UAS-luciferase, luminescence, 20 h. AID 2546. 310,000 tested, 3.5% active. Potency, µM (highest dose often 53.6 µM), hits mostly inhibitors;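 note: Gal4-VP16 expression switched on by copper sulfate through the metallothionein promoter; nearly all actives have a fitted effect of over 50% in size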
12-LOX inh = ALOX12 (human) lipoxygenase inhibition. P18054. purified 12hLO, xylenol orange hydroperoxide absorbance. Potency, µM (top dose mostly 108 µM), most hits filed as inhibitors. 580,000 tested, 1.1% active. AID 1671190
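Purified human 12hLO (150 nM final) in 25 mM Hepes, 0.01% Triton X-100, pH 7.0 was preincubated 15 min at room temperature with compound. Then 40 uM arachidonic acid was added, 30 min. Hydroperoxide was read by Fe-XO absorbance ratio 573/405 nm.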
Large screens that a line does not name were inactive. Calls come from the whole dose curve; as a rule, active = well fitted curve in the direction sought with a large enough effect; inconclusive = small, poorly fitted or top-dose-only effect, or another doubt; inactive = no such curve, though single readings can be large; an effect the other way counts as inactive or inconclusive.

O=C(/C=C/c1ccco1)Nc1ccc(Cl)c(S(=O)(=O)N2CCOCC2)c1	TDP1 cell CPT inconclusive, ELG1 repair inh 16µM, DT40 TDP1 no CPT inconclusive, 12-LOX inh inconclusive
Cc1nnc(SCC(=O)N2CCN(Cc3ccccc3)CC2)s1	DT40 TDP1 no CPT inconclusive (no result: Gal4-VP16 FLuc)
COCCNC(=O)[C@@H]1C[C@H](Oc2ccccc2)CN1S(=O)(=O)c1cccs1	none (no result: TDP1 cell CPT, ELG1 repair inh, DT40 TDP1 no CPT, RORgamma inh, Gal4-VP16 FLuc)
O=C(Cn1nc2c(cc1=O)CCCC2)Nc1ccccc1Br	none (no result: TDP1 cell CPT, ELG1 repair inh, DT40 TDP1 no CPT, RORgamma inh, Gal4-VP16 FLuc)
CCOC(=O)C1(CC2CCCCO2)CCN(Cc2cn[nH]c2-c2cccc(F)c2)CC1 (configuration not stated)	TDP1 cell CPT 16µM, DT40 TDP1 no CPT 10µM
CCOCCCN(Cc1ccco1)C(=O)c1cc2c(=O)[nH]c3ccc(C)cc3c2s1	TDP1 cell CPT 23.1µM, ELG1 repair inh 16.4µM, DT40 TDP1 no CPT 11.6µM
Cc1cccc(C(=O)N2CCC3(CC2)OCC(C(=O)NC2CC2)N3C(=O)c2cccc(C)c2)c1 (configuration not stated)	none (no result: TDP1 cell CPT, ELG1 repair inh, DT40 TDP1 no CPT, RORgamma inh, Gal4-VP16 FLuc)
CN(C)S(=O)(=O)c1ccc(NC(=O)CNc2cc(S(=O)(=O)N3CCCC3)ccc2OCC(F)(F)F)cc1	TDP1 cell CPT 21µM, DT40 TDP1 no CPT 18µM, RORgamma inh inconclusive, Gal4-VP16 FLuc inconclusive
CCCCOc1ccc(C(=O)N2CCC[C@H]2c2nc(-c3ccc(OC)cc3)no2)cc1	none (no result: TDP1 cell CPT, ELG1 repair inh, DT40 TDP1 no CPT, RORgamma inh, Gal4-VP16 FLuc)
COCC(=O)N[C@@H]1CN(Cc2ccc(C#N)cc2)C[C@H]1CO	none (no result: TDP1 cell CPT, ELG1 repair inh, DT40 TDP1 no CPT, RORgamma inh, Gal4-VP16 FLuc)
CC(=O)c1ccc(N2CCN(C(=O)c3csc(-c4ccc(Cl)cc4)n3)CC2)cc1	none (no result: TDP1 cell CPT, ELG1 repair inh, DT40 TDP1 no CPT, RORgamma inh, Gal4-VP16 FLuc)
COc1cc(NC(=O)c2ccc(-c3nc(COc4ccccc4)c(C)o3)cc2)cc(OC)c1	TDP1 cell CPT 9.2µM, DT40 TDP1 no CPT 10µM (no result: ELG1 repair inh, RORgamma inh, Gal4-VP16 FLuc)
CN(C)CCOc1ccc2c(c1)C(=O)C(=Cc1ncc([N+](=O)[O-])n1C)C2	TDP1 cell CPT 0.15µM, DT40 TDP1 no CPT 0.13µM, 12-LOX inh inconclusive (no result: ELG1 repair inh, RORgamma inh, Gal4-VP16 FLuc)
CCN(CC)c1ccc(S(=O)(=O)N2CCCCC2)cc1NC(=O)C1CCC1	TDP1 cell CPT 18µM, DT40 TDP1 no CPT inconclusive (no result: RORgamma inh, Gal4-VP16 FLuc)
OCCCn1c(CCNc2nc(-c3ccc(F)cc3)cs2)nc2cc(C(F)(F)F)ccc21	TDP1 cell CPT inconclusive, DT40 TDP1 no CPT inconclusive (no result: ELG1 repair inh, RORgamma inh, Gal4-VP16 FLuc)
CCCCNC(=S)NNC(=O)c1c(Cl)c(C)nn1C	TDP1 cell CPT 23µM, DT40 TDP1 no CPT 16µM, RORgamma inh 1.4µM
Cc1nc(C(=O)NCCCO)cc2c1[nH]c1ccccc12	TDP1 cell CPT inconclusive, DT40 TDP1 no CPT inconclusive
COc1ccc(CNC(=S)NC2CCCCC2)cc1	RORgamma inh 7.1µM, Gal4-VP16 FLuc 13µM
COC(=O)Cn1c(C(O)c2ccccc2)nc2ccccc21 (configuration not stated)	none
CCC(C)(C)NC(=O)c1ccccc1OCc1ccc(Cl)cc1	none (no result: TDP1 cell CPT, ELG1 repair inh, DT40 TDP1 no CPT, RORgamma inh, Gal4-VP16 FLuc)
CCN(C(=O)C1CCCC1)C1CC1	none (no result: TDP1 cell CPT, ELG1 repair inh, DT40 TDP1 no CPT, RORgamma inh, Gal4-VP16 FLuc)
O=C(CCN1C(=O)C2C3C=CC(C3)C2C1=O)NCCc1ccccc1 (configuration not stated)	TDP1 cell CPT inconclusive, ELG1 repair inh inconclusive, DT40 TDP1 no CPT 25.9µM
COc1ccccc1C(CNc1ccc(S(=O)(=O)N2CCCC2)cc1[N+](=O)[O-])N(C)C (configuration not stated)	TDP1 cell CPT 13µM, ELG1 repair inh 12µM, DT40 TDP1 no CPT inconclusive
Cc1cc(C)cc(NS(=O)(=O)c2ccc(NC(=S)NC(=O)c3cccs3)cc2)c1	TDP1 cell CPT 20.6µM, DT40 TDP1 no CPT 18.4µM, RORgamma inh 0.794µM, Gal4-VP16 FLuc 1µM, 12-LOX inh inconclusive
O=C(CN1CCCCC1)Nc1cccc(Cl)c1	none
Cc1ccc(NC(=S)Nc2cccc3ccccc23)cc1F	TDP1 cell CPT inconclusive, ELG1 repair inh inconclusive, RORgamma inh 11µM, Gal4-VP16 FLuc 7.9µM, 12-LOX inh 40µM
FC(F)(F)c1cc(Oc2ccccc2)nc(-c2ccccn2)n1	DT40 TDP1 no CPT inconclusive, RORgamma inh inconclusive
COc1ccc(CNC(=O)C2(C)Cc3c(-c4cccc(NC(C)=O)c4)ccnc3O2)cc1OC (configuration not stated)	TDP1 cell CPT inconclusive, DT40 TDP1 no CPT 18µM (no result: ELG1 repair inh, RORgamma inh, Gal4-VP16 FLuc)
COCC(=O)N1CCC2(CCN(Cc3cccc(C)n3)CC2)C(CO)C1 (configuration not stated)	none (no result: TDP1 cell CPT, ELG1 repair inh, DT40 TDP1 no CPT, RORgamma inh, Gal4-VP16 FLuc)
CCOc1ccc(C(=O)OCC(=O)NCCCc2ccccc2)cc1	TDP1 cell CPT inconclusive
Cc1cccc(C2CC(=O)NC3=C2C(=O)CC(C)(C)C3)c1 (configuration not stated)	none (no result: TDP1 cell CPT, ELG1 repair inh, DT40 TDP1 no CPT, RORgamma inh, Gal4-VP16 FLuc)
